Key:
Test in all cases: DAPPL (digital affinity profiling via proximity ligation, sequencing); 10 mM Tris-HCl pH 7.5, 50 mM NaCl, 1 mM DTT, 4% glycerol, room temperature, 30 min; GST-TFs on glutathione beads, 16-mer random dsDNA library, 0.1% formaldehyde crosslink after washing; high values mean tight binding
Conditions in all cases: protein: recombinant; tags: N-terminal GST; dsDNA, one strand shown
[1] = target: T1, ELK4 (Homo sapiens, UniProt P28324-2 1-405)
T1 sequence: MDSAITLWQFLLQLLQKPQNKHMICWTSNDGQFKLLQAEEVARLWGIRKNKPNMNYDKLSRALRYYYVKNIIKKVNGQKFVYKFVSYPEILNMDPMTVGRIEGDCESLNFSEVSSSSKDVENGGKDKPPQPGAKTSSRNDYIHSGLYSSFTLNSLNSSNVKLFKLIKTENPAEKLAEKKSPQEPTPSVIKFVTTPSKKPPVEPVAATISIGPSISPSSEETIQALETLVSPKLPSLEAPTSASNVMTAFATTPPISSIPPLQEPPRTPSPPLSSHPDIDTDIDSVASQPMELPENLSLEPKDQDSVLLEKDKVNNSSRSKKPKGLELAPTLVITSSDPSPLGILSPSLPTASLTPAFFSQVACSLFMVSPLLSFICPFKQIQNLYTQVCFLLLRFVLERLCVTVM
How it was run: (§1)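 Human transcription factors were made in yeast as GST fusions, captured on glutathione beads and barcoded with DNA. With a tag-only sample included, the pool was incubated with 200 nmole of a random double-stranded 16-mer DNA library in Tris/NaCl/DTT/glycerol buffer at room temperature for 30 min, then crosslinked with 0.1% formaldehyde after washing, ligated by proximity, amplified and sequenced. For binding signal, each hexamer's read frequency for a factor is divided by its frequency for the tag-only sample.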

[2] = target: T2, ETV2 (Homo sapiens, UniProt O00321 1-342)
T2 sequence: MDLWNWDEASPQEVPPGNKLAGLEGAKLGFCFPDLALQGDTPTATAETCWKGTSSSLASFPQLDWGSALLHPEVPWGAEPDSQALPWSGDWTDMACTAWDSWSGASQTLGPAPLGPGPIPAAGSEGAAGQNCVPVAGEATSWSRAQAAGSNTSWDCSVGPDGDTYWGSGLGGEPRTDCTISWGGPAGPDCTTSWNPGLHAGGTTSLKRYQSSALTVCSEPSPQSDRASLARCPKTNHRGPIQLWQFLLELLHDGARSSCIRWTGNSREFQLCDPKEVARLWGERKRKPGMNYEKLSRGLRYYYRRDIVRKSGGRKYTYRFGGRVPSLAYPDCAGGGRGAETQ
How it was run: as §1

[3] = target: T3, ETV3L (Homo sapiens, UniProt Q6ZN32 1-361)
T3 sequence: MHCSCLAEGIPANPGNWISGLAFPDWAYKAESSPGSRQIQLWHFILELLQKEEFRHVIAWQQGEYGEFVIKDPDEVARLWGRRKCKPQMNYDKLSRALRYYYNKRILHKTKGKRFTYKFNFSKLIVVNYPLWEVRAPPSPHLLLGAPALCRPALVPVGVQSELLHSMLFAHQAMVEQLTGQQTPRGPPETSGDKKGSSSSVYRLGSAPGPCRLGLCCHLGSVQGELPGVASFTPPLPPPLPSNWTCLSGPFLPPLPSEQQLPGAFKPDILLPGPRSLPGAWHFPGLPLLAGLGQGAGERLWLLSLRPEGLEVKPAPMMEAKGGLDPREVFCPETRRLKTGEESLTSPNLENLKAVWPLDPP
How it was run: as §1

[4] = target: T4, ETV7 (Homo sapiens, UniProt Q9Y603 1-341)
T4 sequence: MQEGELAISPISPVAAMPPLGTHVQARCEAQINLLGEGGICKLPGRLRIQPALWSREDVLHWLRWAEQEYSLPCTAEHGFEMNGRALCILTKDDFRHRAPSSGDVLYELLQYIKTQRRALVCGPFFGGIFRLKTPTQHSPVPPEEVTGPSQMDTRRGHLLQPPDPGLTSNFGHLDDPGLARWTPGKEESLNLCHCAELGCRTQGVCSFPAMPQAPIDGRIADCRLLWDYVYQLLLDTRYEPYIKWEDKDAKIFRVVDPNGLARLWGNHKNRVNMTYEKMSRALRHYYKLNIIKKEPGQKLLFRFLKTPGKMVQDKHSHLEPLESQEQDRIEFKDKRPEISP
How it was run: as §1

[5] = target: T5, ELK3 (Homo sapiens, UniProt P41970 1-407)
T5 sequence: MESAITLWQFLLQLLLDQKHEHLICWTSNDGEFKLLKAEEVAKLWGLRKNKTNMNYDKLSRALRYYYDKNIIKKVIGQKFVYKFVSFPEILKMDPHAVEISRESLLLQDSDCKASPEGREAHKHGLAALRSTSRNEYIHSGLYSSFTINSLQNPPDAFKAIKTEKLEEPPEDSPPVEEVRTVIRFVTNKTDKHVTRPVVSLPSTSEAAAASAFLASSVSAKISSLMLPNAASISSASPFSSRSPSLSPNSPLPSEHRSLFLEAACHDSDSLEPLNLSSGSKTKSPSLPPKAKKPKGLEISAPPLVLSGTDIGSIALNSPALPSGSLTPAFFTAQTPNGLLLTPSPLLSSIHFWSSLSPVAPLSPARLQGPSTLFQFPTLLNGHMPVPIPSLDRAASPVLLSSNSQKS
How it was run: as §1

[6] = target: T6, FEV (Homo sapiens, UniProt Q99581 1-238)
T6 sequence: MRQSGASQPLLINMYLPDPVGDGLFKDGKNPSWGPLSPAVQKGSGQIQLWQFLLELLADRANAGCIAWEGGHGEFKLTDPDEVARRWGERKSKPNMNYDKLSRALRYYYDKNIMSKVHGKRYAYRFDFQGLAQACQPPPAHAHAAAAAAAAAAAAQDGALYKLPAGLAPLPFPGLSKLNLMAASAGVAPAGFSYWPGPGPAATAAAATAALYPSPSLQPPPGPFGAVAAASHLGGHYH
How it was run: as §1

[7] = target: T7, SPDEF (Homo sapiens, UniProt O95238 1-335)
T7 sequence: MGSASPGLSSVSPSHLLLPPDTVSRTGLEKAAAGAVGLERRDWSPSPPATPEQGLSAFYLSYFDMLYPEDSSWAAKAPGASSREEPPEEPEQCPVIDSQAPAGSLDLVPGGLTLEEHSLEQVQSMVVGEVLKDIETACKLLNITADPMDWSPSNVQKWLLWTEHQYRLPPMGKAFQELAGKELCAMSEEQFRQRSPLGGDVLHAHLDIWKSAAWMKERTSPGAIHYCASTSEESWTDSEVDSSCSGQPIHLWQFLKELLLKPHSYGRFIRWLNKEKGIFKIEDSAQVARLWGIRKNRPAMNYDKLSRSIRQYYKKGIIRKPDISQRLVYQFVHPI
How it was run: as §1

[8] = target: ELF1 (Homo sapiens, UniProt P32519 1-619)
How it was run: as §1

[9] = target: T8, ERF (Homo sapiens, UniProt P50548 1-548)
T8 sequence: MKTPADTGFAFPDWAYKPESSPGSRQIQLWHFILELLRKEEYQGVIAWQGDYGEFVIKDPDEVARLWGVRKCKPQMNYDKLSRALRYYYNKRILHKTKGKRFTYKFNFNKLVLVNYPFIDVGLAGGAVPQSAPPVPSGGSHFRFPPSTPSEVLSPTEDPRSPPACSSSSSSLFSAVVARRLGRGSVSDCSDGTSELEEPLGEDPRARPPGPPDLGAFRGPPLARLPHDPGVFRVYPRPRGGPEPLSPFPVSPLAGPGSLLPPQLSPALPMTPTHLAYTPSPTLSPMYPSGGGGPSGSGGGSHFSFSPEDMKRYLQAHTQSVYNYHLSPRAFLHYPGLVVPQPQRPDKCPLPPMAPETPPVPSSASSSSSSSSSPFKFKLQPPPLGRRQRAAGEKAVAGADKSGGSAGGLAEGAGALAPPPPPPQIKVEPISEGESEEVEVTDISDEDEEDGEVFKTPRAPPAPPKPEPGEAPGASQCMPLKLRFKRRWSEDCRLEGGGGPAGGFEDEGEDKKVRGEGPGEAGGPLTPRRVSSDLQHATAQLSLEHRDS
How it was run: as §1

[10] = target: T9, ETV3 (Homo sapiens, UniProt P41162-2 1-143)
T9 sequence: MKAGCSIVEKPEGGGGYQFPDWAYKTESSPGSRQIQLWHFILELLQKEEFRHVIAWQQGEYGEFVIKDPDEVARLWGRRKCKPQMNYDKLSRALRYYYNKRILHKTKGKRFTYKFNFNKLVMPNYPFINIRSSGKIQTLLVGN
How it was run: as §1

[11] = target: T10, ELF3 (Homo sapiens, UniProt P78545 1-371)
T10 sequence: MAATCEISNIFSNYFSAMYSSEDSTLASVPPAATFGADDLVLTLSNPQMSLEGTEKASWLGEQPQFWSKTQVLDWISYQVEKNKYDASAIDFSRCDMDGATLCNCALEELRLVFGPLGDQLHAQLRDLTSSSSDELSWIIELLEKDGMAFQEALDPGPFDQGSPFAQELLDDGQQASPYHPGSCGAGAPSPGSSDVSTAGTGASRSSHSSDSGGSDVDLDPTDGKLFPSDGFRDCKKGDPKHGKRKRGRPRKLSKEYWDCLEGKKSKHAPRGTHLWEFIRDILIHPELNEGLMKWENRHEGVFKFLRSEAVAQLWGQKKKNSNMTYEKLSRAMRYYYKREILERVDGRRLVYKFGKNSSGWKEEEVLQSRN
How it was run: as §1

[12] = target: T11, ETS2 (Homo sapiens, UniProt P15036 1-469)
T11 sequence: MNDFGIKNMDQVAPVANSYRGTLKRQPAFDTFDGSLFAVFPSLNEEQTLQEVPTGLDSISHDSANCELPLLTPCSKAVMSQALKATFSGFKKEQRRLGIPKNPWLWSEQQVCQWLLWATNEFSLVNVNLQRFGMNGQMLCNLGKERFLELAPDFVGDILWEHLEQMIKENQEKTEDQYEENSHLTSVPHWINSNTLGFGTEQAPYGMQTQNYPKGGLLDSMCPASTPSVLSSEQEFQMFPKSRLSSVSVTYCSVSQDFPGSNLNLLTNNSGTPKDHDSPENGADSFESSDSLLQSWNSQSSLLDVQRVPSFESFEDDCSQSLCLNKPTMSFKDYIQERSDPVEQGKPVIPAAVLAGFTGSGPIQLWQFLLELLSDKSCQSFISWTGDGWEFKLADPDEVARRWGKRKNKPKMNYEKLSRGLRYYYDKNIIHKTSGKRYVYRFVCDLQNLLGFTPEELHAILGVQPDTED
How it was run: as §1

Chain of ELF1 (P32519 whole entry): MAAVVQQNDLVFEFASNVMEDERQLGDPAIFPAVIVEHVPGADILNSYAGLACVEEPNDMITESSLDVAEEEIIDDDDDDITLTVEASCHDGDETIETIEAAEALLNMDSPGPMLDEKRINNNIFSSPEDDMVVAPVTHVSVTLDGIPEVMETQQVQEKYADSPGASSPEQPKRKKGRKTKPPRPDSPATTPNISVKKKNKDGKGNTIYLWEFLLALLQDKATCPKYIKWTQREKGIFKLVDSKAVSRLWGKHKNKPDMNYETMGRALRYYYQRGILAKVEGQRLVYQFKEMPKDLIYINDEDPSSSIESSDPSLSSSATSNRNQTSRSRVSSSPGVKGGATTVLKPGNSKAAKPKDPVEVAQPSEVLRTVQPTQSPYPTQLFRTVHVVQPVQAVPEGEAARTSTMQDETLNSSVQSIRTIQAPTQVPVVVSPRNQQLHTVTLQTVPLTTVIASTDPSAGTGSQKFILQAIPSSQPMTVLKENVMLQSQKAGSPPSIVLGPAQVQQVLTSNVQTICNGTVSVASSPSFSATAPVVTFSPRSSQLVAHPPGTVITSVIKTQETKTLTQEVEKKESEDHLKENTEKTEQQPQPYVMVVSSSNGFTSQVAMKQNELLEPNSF

Sequence: GGCCTG
- binding signal [1]: 1.08 fold enrichment (6-mer frequency, TF over GST control)
- binding signal [2]: 1.06 fold enrichment (6-mer frequency, TF over GST control)
- binding signal [3]: 1.04 fold enrichment (6-mer frequency, TF over GST control)
- binding signal [4]: 1.03 fold enrichment (6-mer frequency, TF over GST control)

Sequence: CGGTCC
- binding signal [5]: 1.03 fold enrichment (6-mer frequency, TF over GST control)
- binding signal [6]: 1.06 fold enrichment (6-mer frequency, TF over GST control)
- binding signal [1]: 1.08 fold enrichment (6-mer frequency, TF over GST control)
- binding signal [7]: 1.04 fold enrichment (6-mer frequency, TF over GST control)

Sequence: ACACAG
- binding signal [8]: 1.05 fold enrichment (6-mer frequency, TF over GST control)
- binding signal [1]: 1.12 fold enrichment (6-mer frequency, TF over GST control)
- binding signal [9]: 1.04 fold enrichment (6-mer frequency, TF over GST control)
- binding signal [3]: 1.05 fold enrichment (6-mer frequency, TF over GST control)
- binding signal [4]: 1.13 fold enrichment (6-mer frequency, TF over GST control)

Sequence: GTAGCG
- binding signal [1]: 1.01 fold enrichment (6-mer frequency, TF over GST control)
- binding signal [10]: 1.01 fold enrichment (6-mer frequency, TF over GST control)

Sequence: CAGTAT
- binding signal [5]: 1.03 fold enrichment (6-mer frequency, TF over GST control)
- binding signal [1]: 1.06 fold enrichment (6-mer frequency, TF over GST control)
- binding signal [2]: 1.08 fold enrichment (6-mer frequency, TF over GST control)
- binding signal [11]: 1.1 fold enrichment (6-mer frequency, TF over GST control)
- binding signal [9]: 1.1 fold enrichment (6-mer frequency, TF over GST control)
- binding signal [3]: 1.02 fold enrichment (6-mer frequency, TF over GST control)
- binding signal [12]: 1.02 fold enrichment (6-mer frequency, TF over GST control)
